Screens deposited in PubChem by National Center for Advancing Translational Sciences (NCATS).
Vif-A3G inh – inhibitors of Vif-APOBEC3G interaction; hit rate 0.076% among 410,000; AID 602310; HeLa A3G-eYFP + Vif (tagged APOBEC3G with the HIV-1 protein that degrades it), YFP fluorescence, overnight; Q9HC16; Potency, µM (series often up to 46.1 µM), hits mostly inhibitors; note: nearly all actives have a fitted effect of over 60% in size
Target sequence (Q9HC16 whole entry, looked up): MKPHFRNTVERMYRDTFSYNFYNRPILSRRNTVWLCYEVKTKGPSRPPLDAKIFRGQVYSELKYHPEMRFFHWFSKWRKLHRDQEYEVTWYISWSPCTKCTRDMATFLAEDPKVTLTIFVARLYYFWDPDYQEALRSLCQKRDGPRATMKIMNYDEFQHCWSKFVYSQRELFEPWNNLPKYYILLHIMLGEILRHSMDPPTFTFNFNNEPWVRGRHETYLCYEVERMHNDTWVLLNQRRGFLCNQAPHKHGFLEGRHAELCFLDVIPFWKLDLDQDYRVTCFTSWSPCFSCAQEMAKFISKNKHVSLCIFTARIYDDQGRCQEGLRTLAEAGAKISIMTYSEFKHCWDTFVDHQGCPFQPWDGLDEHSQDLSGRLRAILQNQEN
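HeLa cells stably expressing Vif and C-terminally eYFP-tagged A3G, seeded overnight at 37 deg C, then exposed to compound by pintool overnight at 37 deg C. Rise in yellow fluorescence (Ex 488/Em 500-530, Acumen) marks blocked Vif-driven A3G degradation.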
PLK1 PBD block – PLK1 (human) polo-box domain binding inhibition; P53350; Plk1 PBD binding of FITC phosphopeptide, fluorescence polarization; Potency, µM, actives largely listed as inhibitors; hit rate 2.8% among 360,000; note: series mostly up to about 57 µM; nearly all actives have a fitted effect of over 65% in size
VDR inhibitor – vitamin D3 receptor (human) inhibition | P11473 | VDR-SRC2-3 peptide fluorescence polarization, 2 h | Potency, µM, usual class: inhibitors | hit rate 0.93% among 400,000
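Compounds are added to VDR with labelled SRC2-3 coactivator peptide and held 2 h at room temperature. Inhibition of the VDR–peptide interaction is then read as a change in fluorescence polarization.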
Vif-A3F inh – blocks the Vif interaction with APOBEC3F. hit rate 0.2% among 390,000. HeLa A3F-eYFP + Vif (tagged APOBEC3F with the HIV-1 protein that degrades it), YFP fluorescence increase. Potency, µM (series often up to 46.1 µM); note: nearly all actives have a fitted effect of over 65% in size
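HeLa cells stably expressing Vif plus C-terminally eYFP-tagged A3F were seeded, incubated overnight at 37 deg C, dosed with compound, incubated overnight again at 37 deg C. Yellow fluorescence (Ex 488/Em 500-530) reported blocked Vif-mediated A3F-eYFP degradation.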
TSHR antag – human thyrotropin receptor antagonism; hit rate 0.2% among 330,000; TSHR-expressing cells, TSH-stimulated cAMP HTRF, 2 h; stronger effect = lower value; activity change, negative = inhibition, % at 11.5 µM; P16473;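 active = activity change below a set negative limit, meaning inhibition stronger than a set level, cut at about -70% in these data; inconclusive = activity change between two set negative limits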
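Read-out is FRET at 665 nm (cryptate excitation 337 nm) from a cryptate-tagged anti-cAMP antibody, competed by cell cAMP against cAMP-d2. Compounds are tested on freshly harvested TSHR cells challenged with 4nM TSH (EC80) for 2 hours at 37 deg C.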
Hits are given with their value; i = inactive; ? = inconclusive; nt = not tested or not shown; ! = not confirmed by another sample. A selection: hits, their analogues and other compounds. The true share with any hit is near 3.1%. Unless noted, calls come from the whole dose curve; as a rule, active = well fitted curve in the direction sought with a large enough effect; inconclusive = small, poorly fitted or top-dose-only effect, or another doubt; inactive = no such curve, though single readings can be large; an effect the other way counts as inactive or inconclusive.

SMILES	Vif-A3G inh	PLK1 PBD block	VDR inhibitor	Vif-A3F inh	TSHR antag
CCN(CCCNC(=O)CN1N=C(c2ccccc2)CCC1=O)c1ccccc1	i	nt	i	i	nt
O=C(O)c1ccc(-c2ccc(/C=N/Nc3ccc([N+](=O)[O-])cc3)o2)cc1	10µM	i	i	?	i
CCOC(=O)Cc1csc(NC(=O)NC2(C(F)(F)F)Oc3cc(Cl)c(Cl)cc3O2)n1	i	21µM	i	i	i
CC(C)(C)c1cc(/C=C(\C#N)C(N)=S)cc(C(C)(C)C)c1O	nt	nt	35µM	nt	?
O=c1oc2c(O)cccc2cc1-c1nc2ccccc2[nH]1	i	1.89µM	i	?	i
Cc1ccc(NS(=O)(=O)c2ccccc2)c(C)c1	i	nt	i	nt	nt
Cc1cccc(NC(=S)Nn2cnnc2)c1C	i	?	?	i	i
CCc1[nH]c(=S)c(C#N)c2c1CCCC2	i	26.7µM	?	i	i
CCOc1ccc(/C=C/C(=O)c2cccs2)cc1	nt	nt	22µM	nt	nt
CC1(C)CC(=O)C2=C(C1)OC1=C(C(=O)CC(C)(C)C1)C2c1cc([N+](=O)[O-])cc([N+](=O)[O-])c1O	i	16.8µM	?	i	i
Fc1ccccc1NC(=S)Nn1cnnc1	i	6.7µM	?	i	i
Cc1noc(C)c1-c1ccc2ncnc(N3CCOCC3)c2c1	nt	nt	50µM	nt	nt
NC(=S)N/N=C/c1ccc(-c2cccc([N+](=O)[O-])c2)o1	i	i	i	?	i
CCC(=O)Nc1ccc(OCc2nc3ccccc3s2)cc1	i	17µM	?	i	i
O=C(CCc1nnc2ccc(NCc3ccco3)nn12)N1CCN(c2ccccc2)CC1	i	19µM	?	i	i
Cc1cccc(OCc2nnc(N)s2)c1	i	27µM	?	i	i
O=C(Oc1ccc2c3c(c(=O)oc2c1)CCCC3)c1ccco1	i	24µM	i	i	i
C/C(=C\C[Si](C)(C)C)CC[C@H](O)C1=CCCCC1=O	nt	nt	i	nt	nt
C=CCC(C(=O)NC(C)c1ccccc1)C(=O)NC(C)c1ccccc1 (stereo not drawn)	i	26.7µM	i	i	i
COCCCNC(=O)CCCn1c(=O)c2ccccc2n(CC(=O)Nc2ccc(C)cc2Cl)c1=O	i	nt	i	i	nt
CC1CCN(C(=O)c2ccc(S(=O)(=O)Cc3ccccc3F)c([N+](=O)[O-])c2)CC1	?	i	i	i	i
Cc1nn(-c2ccccc2)c(OC(=O)C(C)C)c1Sc1ccc(Cl)cc1	nt	nt	89µM	nt	nt
O=C1C(Cc2ccccc2)Nc2ncnc(N3CCOCC3)c2N1Cc1ccc(Cl)cc1 (stereo not drawn)	i	27µM!	i	i	i
CCc1c(C)nc2nc(-c3ccccc3)nn2c1NCc1ccc(C)cc1	i	nt	i	i	nt
CCc1ccccc1NC(=O)CSc1nncn2c1cc1oc(C)cc12	i	nt	i	i	nt
SMILES	Vif-A3G inh	PLK1 PBD block	VDR inhibitor	Vif-A3F inh	TSHR antag
COc1ccc(C(C[N+](=O)[O-])c2c(-c3ccccc3)cc3ccccn23)c(OC)c1 (stereo not drawn)	?	i	70.8µM	i	i
COc1ccc(N2CCN(C(=O)CCc3c[nH]c4ccccc34)CC2)cc1	i	i	i	i	i
Cc1cn([C@H]2C[C@H](O)[C@@H](CNCc3ccccc3)O2)c(=O)[nH]c1=O	i	i	nt	i	nt
Cc1ccc(S(=O)(=O)N2CCCC(C(=O)O)C2)s1 (stereo not drawn)	i	29.9µM	i	i	i
COc1cc2c(NC3CCN(C)CC3)nc(N3CCCCC3)nc2cc1OCCOCCN(C)C	i	nt	nt	nt	nt
CCOC(=O)c1c(-n2cnnn2)sc2c1CCCC2	i	i	i	i	i
CC(=O)NC(c1cc(F)c2cccnc2c1O)C(C)C (stereo not drawn)	nt	nt	nt	nt	i
Nc1ccc(O)cc1	?	nt	79µM	nt	nt
CCOC(=O)c1ccc2c(c1)C1C=CCC1C(C(=O)O)N2 (stereo not drawn)	nt	nt	nt	nt	i
O=C(Nc1ccccc1F)c1ccc(O)c2ncccc12	nt	nt	nt	nt	i
COc1cccc(-c2ccc3ncnc(N4CCOCC4)c3c2)c1	nt	nt	i	nt	nt
CN(C)C(=O)c1ccc(-c2nccc(-n3ccnc3)n2)cc1	nt	nt	i	nt	nt
CCOC(=O)c1c(NC(=O)C2c3ccccc3Oc3ccccc32)sc(C(=O)N(CC)CC)c1C	i	?	70.8µM	i	i
CC(C)(C)NC(=O)C(c1cccs1)N(Cc1ccc(F)cc1)C(=O)c1csnn1 (stereo not drawn)	i	26.7µM	i	i	i
CCOc1ccc(C2C(C(N)=O)=C(C)Nc3nc(SCc4ccccc4)nn32)cc1 (stereo not drawn)	i	nt	i	i	nt
Cn1ccnc1C(=O)c1cc(SCC(=O)NCc2ccccc2)nc2ccccc12	i	21.2µM	i	i	i
C=C(C)CCC1(C)NC(=O)N(c2ccccc2)N1 (stereo not drawn)	i	i	i	i	i
CS(=O)(=O)c1ccc(Cl)c(NC(=O)Cc2c(F)cccc2Cl)c1	i	i	i	i	i
CCCC(=O)C1=C(N(C)c2ccccc2)CC(C)(C)CC1=O	i	i	i	i	i
COc1cc(C(=O)CCN2CCC(c3ccccc3)C2)cc(OC)c1OC (stereo not drawn)	i	27µM	?	i	i
C[C@@H]1C(=O)O[C@H]2C[C@@]34[C@H]5C[C@@H](C(C)(C)C)[C@]36[C@H](OC(=O)[C@H]6O)O[C@]4(C(=O)O5)[C@]21O	nt	nt	i	nt	nt
C/C(=N\Nc1ccc(Cl)c(C(=O)O)c1)c1cccc2ccccc12	i	26.7µM	?	i	i
Nc1[nH]n(-c2ccccc2)c(=O)c1N=Nc1ccccc1	i	i	i	i	i
C=CC(C1=CC(=O)C=CC1=O)c1ccccc1 (stereo not drawn)	nt	nt	35µM	nt	nt
Cc1ccc(CNC(=S)Nc2ccc3c(c2)c(=O)n(C)n3Cc2cccc(C(F)(F)F)c2)cc1	i	?	nt	nt	nt
SMILES	Vif-A3G inh	PLK1 PBD block	VDR inhibitor	Vif-A3F inh	TSHR antag
Cc1ccc2occ(CC(=O)N(Cc3ccc(Cl)cc3)Cc3ccco3)c2c1	i	nt	i	i	nt
CC(C)c1ncc([N+](=O)[O-])n1C	nt	nt	i	nt	nt
CCn1c(=O)c2sccc2n2c(CCC(=O)N3CCN(c4ccc(C(C)=O)cc4)CC3)nnc12	i	nt	i	i	nt
CCOc1cc(C(=S)N2CCCC2)ccc1O	i	19µM	?	i	i
CC(=O)N1c2ccccc2[C@@H](C)[C@@H]1C	i	i	i	i	i
COc1ccc2c(c1OC)C(=O)OC2Nc1nc(-c2ccc(-c3ccccc3)cc2)cs1 (stereo not drawn)	i	26.7µM	i	i	i
